Results filed as inconclusive are left out. Unmarked numbers belong to inactive results. Active and inactive are the calls of the source. Calls follow the shape of the dose curve; as a rule, active = well fitted activation curve with a large enough effect in the repeat runs; inconclusive = weak or mixed curves; inactive = flat fitted curve, though single readings scatter.
Test: Caspase-3/7 induction in HepG2 cells by small molecules, qHTS assay (AID 1346978); also: nearly all actives have a fitted effect of over 15% in size
Settings: HepG2 caspase-3/7 activation, Caspase-Glo luminescence, 17 h; series mostly up to 92.4 µM
From the text: National Center for Advancing Translational Sciences [NCATS] NIH Chemical Genomics Center [NCGC] U.S. Environmental Protection Agency [EPA] National Institutes of Environmental Health Sciences [NIEHS] National Toxicology Program [NTP] Assay overview: Apoptosis is a process of programmed cell death and plays a central role in the development of multicellular organisms. It is a highly regulated process and induces cell death by activating caspases, which are the members of cysteine aspartic acid-specific protease (caspase) family. Caspases involved in apoptosis are classified by their mechanism of action as initiator caspases (caspase-2, -8, -9 and -10) and executioner caspases (caspase-3, -6, and -7). Inhibition of apoptosis results in number of cancers, autoimmune diseases, inflammatory diseases and viral infection. To identify small molecule compounds that induce apoptosis, a homogeneous, luminescent Caspase-Glo 3/7 assay was used. Wild type HepG2 cells were used to screen Tox21 libraries for identifying caspase-3/7 activity inducers.
Assay Protocol Summary: HepG2 cells were dispensed at 2,000 per well in 5uL of culture medium into white solid bottom 1536-well plates (Corning Life Sciences, Corning, NY) using a Multidrop Combi (Thermo Scientific, Waltham, MA) dispenser. The assay plates were incubated at 37 C and 5% CO2 for 5hr, and then 23nL of compounds dissolved in DMSO and positive control were transferred using a Pintool station (Wako, San Diego, CA). The assay plates were incubated at 37C and 5% CO2 for 17hr. For caspase-3/7 activity read, 4uL of Caspase-Glo 3/7 reagent (Promega Corporation, Madison, WI) was added to each well of the assay plates using Flying Reagent Dispenser (FRD, Aurora Discovery, San Diego, CA) and incubated the assay plates at room temperature for 30min. The luminescence signal was quantified using a ViewLux plate reader (Perkin Elmer, Shelton, CT).
With `O=C(O)C1CCC(C(=O)O)CC1` (stereo not given) the outcome was “inactive”.
In the case of `CCCCCOC(=O)c1ccc(O)cc1`, the outcome is reported as “inactive”.
For `Nc1nc(N)c2nc(CNc3ccc(C(=O)N[C@@H](CCC(=O)O)C(=O)O)cc3)cnc2n1`, the outcome was “inactive”.
With `Nc1nc(N)c(-c2ccccc2)s1` the outcome was “inactive”.
For `CCCCCCCC/C=C\CCCCCCCC(N)=O`, the outcome was “inactive”.
In the case of `COC(=O)C(C)=O`, the outcome is reported as “inactive”.
For `CC(C)(C)c1cc(O)c(C(C)(C)C)cc1O`, the outcome was “inactive”.
In the case of `NC(=S)N/N=C/c1cccnc1`, the outcome is reported as “inactive”.
For `O=C(O)c1cn(C2CC2)c2cc(Cl)c(F)cc2c1=O`, the outcome was “inactive”.
For `Cc1cccc(OCCOc2cccc(C)c2)c1`, the outcome was “inactive”.
For `CCCCCCc1ccc(N)cc1`, the outcome was “inactive”.
With `Cc1cccc(C(C)(C)C)c1O` the outcome was “inactive”.
In the case of `CN1CCC(=C2c3ccccc3CCc3sccc32)CC1`, the outcome is reported as “inactive”.
For `CN(C)CC[C@@H](c1ccc(Br)cc1)c1ccccn1`, the outcome was “inactive”.
With `CCN(CC)CCOC(=O)C1(c2ccccc2)CCCC1` the outcome was “inactive”.
In the case of `CCCc1ccccc1`, the outcome is reported as “inactive”.
With `Nc1cnn([C@@H]2O[C@H](CO)[C@@H](O)[C@H]2O)c(=O)n1` the outcome was “inactive”.
In the case of `Cc1ccc(C)o1`, the outcome is reported as “inactive”.
In the case of `CC(=O)OC/C=C/c1ccccc1`, the outcome is reported as “inactive”.
In the case of `CC(C)(Oc1ccc(Cl)cc1)C(=O)OCCCOC(=O)C(C)(C)Oc1ccc(Cl)cc1`, the outcome is reported as “inactive”.
In the case of `O=[N+]([O-])c1cccc(Cl)c1Cl`, the outcome is reported as “inactive”.
With `O=C(CC(=O)c1ccccc1)c1ccccc1` the outcome was “inactive”.
For `CN1CCN(C2=Nc3ccccc3Sc3ccc(Cl)cc32)CC1`, the outcome was “inactive”.
With `CC(=O)/C(C)=C/C1C(C)=CCCC1(C)C` (stereo not given) the outcome was “inactive”.
For `COCCO`, the outcome was “inactive”.
`O=C(CCN1CCN2CCCC2C1)N1c2ccccc2Sc2ccc(Cl)cc21` (stereo not given) gave a caspase activation of 1.09% [at 19 µM].
For `O=C=NC1CCC(CC2CCC(N=C=O)CC2)CC1` (stereo not given), the outcome was “inactive”.
With `NC1CCN(c2nc3c(cc2F)c(=O)c(C(=O)O)cn3-c2ccc(F)cc2F)C1` (stereo not given) the outcome was “inactive”.
With `CN(C)C/C=C(/c1ccc(Br)cc1)c1cccnc1` the outcome was “inactive”.
For `O=C(O)Cn1c(C(=O)Nc2nc(-c3ccccc3Cl)cs2)cc2ccccc21`, the outcome was “inactive”.
In the case of `COCCOCCOCCOCCOC`, the outcome is reported as “inactive”.
In the case of `O=c1c2ccccc2nnn1CCl`, the outcome is reported as “inactive”.
For `CCCCCCCCCC(=O)OCC`, the outcome was “inactive”.
In the case of `CC(=O)CC(=O)c1ccccc1`, the outcome is reported as “inactive”.
With `CC[C@H](C)[C@H](N)C(=O)O` the outcome was “inactive”.
With `CCC(C)N(C)C(=O)c1cc2ccccc2c(-c2ccccc2Cl)n1` (stereo not given) the outcome was “inactive”.
With `CN1CCC(=C2c3ccccc3C=Cc3ccccc32)CC1` the outcome was “inactive”.
With `CCN(CC)CCOc1ccc2c(c1)C(=O)c1cc(OCCN(CC)CC)ccc1-2` the outcome was “inactive”.
In the case of `Oc1ccc(C(O)CNCCCCCCNCC(O)c2ccc(O)c(O)c2)cc1O` (stereo not given), the outcome is reported as “inactive”.
For `Cc1ccc2c(ccc3ccccc32)c1`, the outcome was “inactive”.

From PubChem BioAssay (Tox21)
% is scaled to controls: 0 for no effect and ±100 for the full control effect.
